Results from PubChem BioAssay (NCI).
About 79,000 compounds went through this panel and 15% of them were active in at least one assay; those are over-represented in the sample as a whole. Values without a mark were called inactive. Calls of active or inactive are those of the source. Cut-off read from the data, not from the text of the source: active = growth inhibition above about 70%; inactive = the rest.

Key:
[1] = NCI Yeast Anticancer Drug Screen. Data for the mlh1 strain (AID 171);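 note: 0% = growth of vehicle-treated control cultures of the same strain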; details: S. cerevisiae mlh1 strain growth inhibition, active compounds read high
Procedure, shortened: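 Inhibition values reflect reduced yeast growth in the presence of compound, referenced to vehicle controls, using a strain chosen for its alteration in DNA repair or cell cycle control.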

[2] = NCI Yeast Anticancer Drug Screen. Data for the sgs1 strain (AID 173);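 note: 0% = growth of vehicle-only control cultures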; details: S. cerevisiae sgs1 mutant, active compounds read high
Procedure, shortened: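 Vehicle-treated cultures served as reference for growth inhibition of a yeast strain altered in DNA damage repair or cell cycle control after compound exposure.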

[3] = NCI Yeast Anticancer Drug Screen. Data for the mlh1 rad18 strain (AID 175); details: S. cerevisiae mlh1 rad18 strain growth inhibition, active compounds read high
Procedure, shortened: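 Inhibition values reflect reduced growth of mutant yeast versus vehicle-treated controls following compound exposure; the mutations affect DNA damage repair.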

[4] = NCI Yeast Anticancer Drug Screen. Data for the rad18 strain (AID 177); details: S. cerevisiae rad18 mutant growth inhibition, active compounds read high
Procedure, shortened: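 Steps: expose repair-mutant yeast to compound; measure growth; express as inhibition relative to vehicle control.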

[5] = NCI Yeast Anticancer Drug Screen. Data for the rad52 strain (AID 147);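 note: 0% = growth of vehicle-treated control cultures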; details: S. cerevisiae rad52 mutant growth inhibition, active compounds read high
Procedure, shortened: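 Inhibition of yeast growth, referenced to vehicle controls, was the measured output for a strain with defective DNA damage repair.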

[6] = NCI Yeast Anticancer Drug Screen. Data for the wt1 strain (AID 149);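 note: 0% = growth of vehicle-treated wt1 cultures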; details: S. cerevisiae wt1 strain (SPY 50644) growth inhibition, active compounds read high
Procedure, shortened: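 wt1 strain grown with compound or vehicle; inhibition taken from the growth difference.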

[7] = NCI Yeast Anticancer Drug Screen. Data for the mgt1 strain (AID 153); details: S. cerevisiae mgt1 mutant growth inhibition, active compounds read high
Procedure, shortened: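 In the mgt1 strain, test compounds were added and growth inhibition was determined relative to vehicle-treated controls.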

[8] = NCI Yeast Anticancer Drug Screen. Data for the rad50 strain (AID 155);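 note: 0% = growth of vehicle-only cultures of the same strain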; details: S. cerevisiae rad50 strain growth inhibition, active compounds read high
Procedure, shortened: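 DNA repair mutant yeast, compound exposure, growth read-out; inhibition is taken relative to vehicle.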

[9] = NCI Yeast Anticancer Drug Screen. Data for the mec2-1 strain (AID 157); details: S. cerevisiae mec2-1 strain, active compounds read high
Procedure, shortened: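 Each compound was tested on mec2-1 yeast, a strain altered in DNA damage repair or cell cycle control. Growth inhibition is reported relative to vehicle.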

[10] = NCI Yeast Anticancer Drug Screen. Data for the rad14 strain (AID 159);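 note: 0% = growth of vehicle-treated control cultures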; details: S. cerevisiae rad14 strain growth inhibition, active compounds read high
Procedure, shortened: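 DNA repair-defective yeast, compound-exposed; % growth inhibition derived by comparison with vehicle-treated controls.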

[11] = NCI Yeast Anticancer Drug Screen. Data for the sgs1 mgt1 strain (AID 161);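 note: 0% = growth of cultures given vehicle only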; details: S. cerevisiae sgs1 mgt1 strain, active compounds read high
Procedure, shortened: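 Inhibition of yeast growth, normalised to vehicle-treated controls, is reported for a strain bearing genetic alterations in DNA damage repair.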

[12] = NCI Yeast Anticancer Drug Screen. Data for the CLN2oe strain (AID 163);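 note: 0% = growth of vehicle-only control cultures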; details: S. cerevisiae CLN2oe strain, active compounds read high
Procedure, shortened: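 First, the altered yeast strain was treated with each compound; second, its growth was measured; finally, inhibition was derived by comparison with vehicle controls.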

[13] = NCI Yeast Anticancer Drug Screen. Data for the cln2 rad14 strain (AID 165);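 note: 0% = growth equal to vehicle treated cultures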; details: S. cerevisiae cln2 rad14 strain, active compounds read high
Procedure, shortened: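 Test compounds were added to cln2 rad14 yeast cultures; inhibition of growth was then determined by comparison with vehicle treatment.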

[14] = NCI Yeast Anticancer Drug Screen. Data for the bub3 strain (AID 167); details: S. cerevisiae bub3 mutant strain, active compounds read high
Procedure, shortened: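 In this screen, a yeast mutant lacking normal mitotic checkpoint function is challenged with compound. Relative growth versus vehicle gives the inhibition value.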

[15] = NCI Yeast Anticancer Drug Screen. Data for the wt2 strain (AID 169);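 note: 0% = growth of vehicle-treated yeast cultures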; details: S. cerevisiae wt2 strain growth inhibition, active compounds read high
Procedure, shortened: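 The panel's yeast strains carry defined changes in DNA repair or cell cycle genes. Each strain is grown with compound, and growth loss is scored relative to vehicle.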

[16] = at 5.0 µM (retest, dose inferred, filed as 0.5)
[17] = at 50.0 µM (retest, dose inferred, filed as 5.0)

## Brc1ccc(B2Nc3ccccc3N2)cc1
[1]; at 1.2 µM
  growth inhibition: 0%
[1]; at 3.7 µM
  growth inhibition: 6%
[1]; at 11.0 µM
  growth inhibition: 17%
[1]; at 33.0 µM
  growth inhibition: 28%
[1]; at 100.0 µM
  growth inhibition: 44%
[2]; at 1.2 µM
  growth inhibition: 0%
[2]; at 3.7 µM
  growth inhibition: 6%
[2]; at 11.0 µM
  growth inhibition: 23%
[2]; at 33.0 µM
  growth inhibition: 35%
[2]; at 100.0 µM
  growth inhibition: 45%
[3]; [16]
  growth inhibition: 47%
[3]; [17]
  growth inhibition: 87% (active)
[3]; at 50.0 µM
  growth inhibition: 82.5% (active)
[4]; at 1.2 µM
  growth inhibition: -2%
[4]; at 3.7 µM
  growth inhibition: 1%
[4]; at 11.0 µM
  growth inhibition: 13%
[4]; at 33.0 µM
  growth inhibition: 23%
[4]; at 100.0 µM
  growth inhibition: 36%

## O=c1[nH]c2c([N+](=O)[O-])cccc2c2ccccc12
[5]; at 1.2 µM
  growth inhibition: -1%
[5]; at 3.7 µM
  growth inhibition: 0%
[5]; at 11.0 µM
  growth inhibition: 6%
[5]; at 33.0 µM
  growth inhibition: 40%
[5]; at 100.0 µM
  growth inhibition: 89% (active)
[6]; at 1.2 µM
  growth inhibition: -3%
[6]; at 3.7 µM
  growth inhibition: -2%
[6]; at 11.0 µM
  growth inhibition: -2%
[6]; at 33.0 µM
  growth inhibition: 5%
[6]; at 100.0 µM
  growth inhibition: 73% (active)
[7]; at 1.2 µM
  growth inhibition: -4%
[7]; at 3.7 µM
  growth inhibition: -3%
[7]; at 11.0 µM
  growth inhibition: -3%
[7]; at 33.0 µM
  growth inhibition: 19%
[7]; at 100.0 µM
  growth inhibition: 90% (active)
[8]; at 1.2 µM
  growth inhibition: 2%
[8]; at 3.7 µM
  growth inhibition: -42%
[8]; [16]
  growth inhibition: 7%
[8]; at 11.0 µM
  growth inhibition: 33%
[8]; at 33.0 µM
  growth inhibition: 53%
[8]; [17]
  growth inhibition: 80% (active)
[8]; at 50.0 µM
  growth inhibition: 96.2% (active)
[8]; at 100.0 µM
  growth inhibition: 95% (active)
[9]; at 1.2 µM
  growth inhibition: 0%
[9]; at 3.7 µM
  growth inhibition: 0%
[9]; [16]
  growth inhibition: 4%
[9]; at 11.0 µM
  growth inhibition: 3%
[9]; at 33.0 µM
  growth inhibition: 17%
[9]; [17]
  growth inhibition: 52%
[9]; at 50.0 µM
  growth inhibition: 96% (active)
[9]; at 100.0 µM
  growth inhibition: 89% (active)
[10]; at 1.2 µM
  growth inhibition: 2%
[10]; at 3.7 µM
  growth inhibition: 5%
[10]; at 11.0 µM
  growth inhibition: 12%
[10]; at 33.0 µM
  growth inhibition: 24%
[10]; at 100.0 µM
  growth inhibition: 86% (active)
[11]; [16]
  growth inhibition: 2%
[11]; [17]
  growth inhibition: 51%
[11]; at 50.0 µM
  growth inhibition: 96.8% (active)
[12]; at 1.2 µM
  growth inhibition: -13%
[12]; at 3.7 µM
  growth inhibition: -15%
[12]; at 11.0 µM
  growth inhibition: -16%
[12]; at 33.0 µM
  growth inhibition: -29%
[12]; at 100.0 µM
  growth inhibition: 12%
[13]; [16]
  growth inhibition: -13%
[13]; [17]
  growth inhibition: 11%
[13]; at 50.0 µM
  growth inhibition: 93% (active)
[14]; at 1.2 µM
  growth inhibition: -4%
[14]; at 3.7 µM
  growth inhibition: -6%
[14]; [16]
  growth inhibition: 3%
[14]; at 11.0 µM
  growth inhibition: 0%
[14]; at 33.0 µM
  growth inhibition: 28%
[14]; [17]
  growth inhibition: 72% (active)
[14]; at 50.0 µM
  growth inhibition: 95% (active)
[14]; at 100.0 µM
  growth inhibition: 90% (active)
[15]; at 1.2 µM
  growth inhibition: -2%
[15]; at 3.7 µM
  growth inhibition: 6%
[15]; at 11.0 µM
  growth inhibition: -1%
[15]; at 33.0 µM
  growth inhibition: 12%
[15]; at 100.0 µM
  growth inhibition: 84% (active)
[2]; at 1.2 µM
  growth inhibition: -2%
[2]; at 3.7 µM
  growth inhibition: 0%
[2]; at 11.0 µM
  growth inhibition: 7%
[2]; at 33.0 µM
  growth inhibition: 40%
[2]; at 100.0 µM
  growth inhibition: 90% (active)
[3]; [16]
  growth inhibition: 4%
[3]; [17]
  growth inhibition: 41%
[3]; at 50.0 µM
  growth inhibition: 96.2% (active)
[4]; at 1.2 µM
  growth inhibition: 3%
[4]; at 3.7 µM
  growth inhibition: 9%
[4]; at 11.0 µM
  growth inhibition: 26%
[4]; at 33.0 µM
  growth inhibition: 73% (active)
[4]; at 100.0 µM
  growth inhibition: 96% (active)

## CCN(CC)C(=S)N/N=C(\C)c1ccccc1O
[5]; at 1.2 µM
  growth inhibition: -36%
[5]; at 3.7 µM
  growth inhibition: -42%
[5]; at 11.0 µM
  growth inhibition: -1%
[5]; at 33.0 µM
  growth inhibition: 96% (active)
[5]; at 100.0 µM
  growth inhibition: 99% (active)
[6]; at 1.2 µM
  growth inhibition: -7%
[6]; at 3.7 µM
  growth inhibition: -3%
[6]; at 11.0 µM
  growth inhibition: 28%
[6]; at 33.0 µM
  growth inhibition: 98% (active)
[6]; at 100.0 µM
  growth inhibition: 98% (active)
[8]; at 1.2 µM
  growth inhibition: 0%
[8]; at 3.7 µM
  growth inhibition: -13%
[8]; [16]
  growth inhibition: -1%
[8]; at 11.0 µM
  growth inhibition: 22%
[8]; at 33.0 µM
  growth inhibition: 98% (active)
[8]; [17]
  growth inhibition: 96% (active)
[8]; at 50.0 µM
  growth inhibition: 93.3% (active)
[8]; at 100.0 µM
  growth inhibition: 99% (active)
[9]; at 1.2 µM
  growth inhibition: 3%
[9]; at 3.7 µM
  growth inhibition: -3%
[9]; [16]
  growth inhibition: 35%
[9]; at 11.0 µM
  growth inhibition: 40%
[9]; at 33.0 µM
  growth inhibition: 97% (active)
[9]; [17]
  growth inhibition: 98% (active)
[9]; at 50.0 µM
  growth inhibition: 94.5% (active)
[9]; at 100.0 µM
  growth inhibition: 99% (active)
[10]; at 1.2 µM
  growth inhibition: 3%
[10]; at 3.7 µM
  growth inhibition: -22%
[10]; at 11.0 µM
  growth inhibition: 26%
[10]; at 33.0 µM
  growth inhibition: 96% (active)
[10]; at 100.0 µM
  growth inhibition: 98% (active)
[11]; [16]
  growth inhibition: -3%
[11]; [17]
  growth inhibition: 95% (active)
[11]; at 50.0 µM
  growth inhibition: 94% (active)
[12]; at 1.2 µM
  growth inhibition: 13%
[12]; at 3.7 µM
  growth inhibition: -5%
[12]; at 11.0 µM
  growth inhibition: 42%
[12]; at 33.0 µM
  growth inhibition: 96% (active)
[12]; at 100.0 µM
  growth inhibition: 99% (active)
[13]; [16]
  growth inhibition: 54%
[13]; [17]
  growth inhibition: 95% (active)
[13]; at 50.0 µM
  growth inhibition: 89.3% (active)
[14]; at 1.2 µM
  growth inhibition: -21%
[14]; at 3.7 µM
  growth inhibition: -7%
[14]; [16]
  growth inhibition: 95% (active)
[14]; at 11.0 µM
  growth inhibition: 36%
[14]; at 33.0 µM
  growth inhibition: 97% (active)
[14]; [17]
  growth inhibition: 98% (active)
[14]; at 50.0 µM
  growth inhibition: 93.3% (active)
[14]; at 100.0 µM
  growth inhibition: 99% (active)
[15]; at 1.2 µM
  growth inhibition: -37%
[15]; at 3.7 µM
  growth inhibition: -31%
[15]; at 11.0 µM
  growth inhibition: 6%
[15]; at 33.0 µM
  growth inhibition: 97% (active)
[15]; at 100.0 µM
  growth inhibition: 98% (active)
[1]; at 1.2 µM
  growth inhibition: 11%
[1]; at 3.7 µM
  growth inhibition: 25%
[1]; at 11.0 µM
  growth inhibition: 66%
[1]; at 33.0 µM
  growth inhibition: 98% (active)
[1]; at 100.0 µM
  growth inhibition: 99% (active)
[2]; at 1.2 µM
  growth inhibition: -5%
[2]; at 3.7 µM
  growth inhibition: 5%
[2]; at 11.0 µM
  growth inhibition: 42%
[2]; at 33.0 µM
  growth inhibition: 97% (active)
[2]; at 100.0 µM
  growth inhibition: 98% (active)
[3]; [16]
  growth inhibition: -18%
[3]; [17]
  growth inhibition: 97% (active)
[3]; at 50.0 µM
  growth inhibition: 92.2% (active)
[4]; at 1.2 µM
  growth inhibition: 18%
[4]; at 3.7 µM
  growth inhibition: 9%
[4]; at 11.0 µM
  growth inhibition: 29%
[4]; at 33.0 µM
  growth inhibition: 97% (active)
[4]; at 100.0 µM
  growth inhibition: 98% (active)
